12-hLO inh – blocks human 12-lipoxygenase activity | AID 1452 | purified 12-hLO, xylenol orange hydroperoxide absorbance | 0.12% of 150,000 active | P18054 | Potency, µM (highest dose often 57.1 µM), actives largely listed as inhibitors; active = well fitted curve in the direction sought with a large enough effect; inconclusive = small, poorly fitted or top-dose-only effect, or another doubt; inactive = no such curve, though single readings can be large; an effect the other way counts as inactive or inconclusive; note: nearly all actives have a fitted effect of over 55% in size
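150 nM 12hLO, 25 mM Hepes pH 7.0 + 0.01% Triton X-100; cpd preinc 15 min RT; 40 uM arachidonic acid, 30 min RT; Fe-XO 30 min; A573/A405 ratio as read-out.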
ALDH1A1 inh – inhibitors of human aldehyde dehydrogenase 1A1; P00352; Purified ALDH1A1, NADH fluorescence, propionaldehyde substrate; Potency, µM (series often up to 75.3 µM), actives largely listed as inhibitors; 7.3% of 220,000 active
HPGD inh – blocks human HPGD enzyme activity; P15428; purified HPGD, NADH fluorescence kinetic, PGE2 substrate; Potency, µM, hits mostly inhibitors; 4.3% of 150,000 active
Target sequence (P15428 whole entry, looked up): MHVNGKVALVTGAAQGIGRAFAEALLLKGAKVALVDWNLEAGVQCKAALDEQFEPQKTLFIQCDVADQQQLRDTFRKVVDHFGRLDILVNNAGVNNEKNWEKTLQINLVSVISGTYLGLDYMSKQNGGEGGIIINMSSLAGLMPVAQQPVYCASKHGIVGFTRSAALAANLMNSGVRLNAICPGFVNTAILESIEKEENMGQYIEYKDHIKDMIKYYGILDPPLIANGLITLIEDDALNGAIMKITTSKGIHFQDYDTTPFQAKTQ
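NADH formation kinetics: reaction with 30 uM PGE2 and 1 mM NAD+ (final), 20 nM enzyme, Tris-HCl pH 8 with Tween 20, after 15 min compound preincubation at room temperature. Fluorescence change, last versus first of five reads.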
PNC inhibitor – inhibitors of perinucleolar compartment assembly; AID 2417; activity change (PNC), negative = inhibition, % at 10 µM; 3.1% of 140,000 active; PC3M PTB-GFP, PNC prevalence imaging, 16 h; hits give low values;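 active = readout at or below -70, meaning at least 70% loss of cells showing the perinucleolar compartment, a nuclear body marking cancer cells; inconclusive = readout between -30 and a set limit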
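Compounds are pinned in duplicate onto adhered PC3M cells stably expressing GFP-tagged PTB and incubated 16 h at 37 C. Cells are then fixed, nuclei stained with Hoechst, and PNC-positive cells counted.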
IMPase Li inh – IMPase inhibition in cells with lithium potentiation; CHO-M1 cells, IP1 TR-FRET (IP-One), carbachol + lithium; Potency, µM (highest dose often 59.4 µM), usual class: inhibitors; 0.35% of 210,000 active; AID 1457; active = well fitted curve in the direction sought with a large enough effect; inconclusive = small, poorly fitted or top-dose-only effect, or another doubt; inactive = no such curve, though single readings can be large; an effect the other way counts as inactive or inconclusive;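 note: IP1 builds up when IMPase is blocked and the TR-FRET signal falls; nearly all actives have a fitted effect of over 50% in size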
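Steps: plate 2000 CHO-M1 cells per well and culture 16–30 h; add compound and lithium; incubate 30 min, 37C; add d2-IP1 tracer and Eu cryptate anti-IP1 antibody in lysis buffer; read after 10 min at room temperature.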
IMPase cell inh – cell-permeable inhibitors of inositol monophosphatase (IMPase); P97697; CHO-M1 cells, IP1 accumulation, HTRF TR-FRET ratio; inhibition (IP1 accumulation), % at 46.1 µM; 120,000 tested, under 10 active; AID 901; active = well fitted curve in the direction sought with a large enough effect in the signal ratio, not every such curve was filed as active; inconclusive = small, poorly fitted or top-dose-only effect, or a change in a side signal; inactive = no such curve, though single readings can be large or run the other way; the % refers to the signal ratio;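 note: cells stimulated with carbachol in lithium chloride buffer; higher means more IMPase inhibition seen as more IP1 and lower FRET ratio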
Target sequence (P97697 whole entry, looked up): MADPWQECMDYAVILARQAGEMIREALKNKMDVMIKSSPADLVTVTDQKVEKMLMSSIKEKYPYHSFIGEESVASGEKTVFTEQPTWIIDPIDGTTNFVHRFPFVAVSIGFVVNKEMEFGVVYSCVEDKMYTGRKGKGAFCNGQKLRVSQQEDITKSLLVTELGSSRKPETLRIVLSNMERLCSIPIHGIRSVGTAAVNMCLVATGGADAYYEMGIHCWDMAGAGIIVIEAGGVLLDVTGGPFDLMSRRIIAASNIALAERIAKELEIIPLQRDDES
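The IP-One HTRF competitive assay in carbachol-stimulated CHO-M1 cells quantifies cellular IP1. Compounds spanned up to 46 uM final, and activity is expressed as AC50 from concentration-response fits of the ratio and donor data.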
A number is an active result; . = inactive; ? = inconclusive; / = no result given; [ ] = dose if it differs, or a comment. The list is not random: actives were taken first. Their share in the collection is about 11%. Unless noted, calls come from the whole dose curve; as a rule, active = well fitted inhibition curve with a large enough effect (not every such curve was filed as active); inconclusive = small, poorly fitted or top-dose-only effect, or another doubt; inactive = no such curve, though single readings can be large or run the other way.

SMILES | 12-hLO inh | ALDH1A1 inh | HPGD inh | PNC inhibitor | IMPase Li inh | IMPase cell inh
COC(=O)CC1C(=O)NCCN1C(=S)NC(=O)c1sc2ccccc2c1Cl (stereo unspecified) | / | 12.6µM | / | / | . | /
COc1ccc(NC(=O)/C(C#N)=C\c2cc(C)n(-c3ccc(Oc4ccc([N+](=O)[O-])cn4)cc3)c2C)cc1 | . | . | 28µM | . | . | .
Cc1ccc(-n2c(SCC3CCCCO3)nnc2-c2ccco2)cc1 (stereo unspecified) | . | ? | 15.8µM | . | . | .
CC(NC(=O)CCl)c1ccc(Cl)c(Cl)c1 (stereo unspecified) | . | 10µM | . | . | . | .
COC(=O)C1=C(C)OC(N)=C(C#N)C1c1ccco1 (stereo unspecified) | . | . | . | ? | . | ?
N#CC(C#N)=Cc1ccc(OCC(=O)N2CCOCC2)cc1 | / | 8.91µM | / | / | . | /
CC(C)c1ccc(NC(=S)NC2CCCCCC2)cc1 | / | . | / | / | . | /
COc1ccc(OC)c(/C=C2\S/C(=N/NC(=O)c3ccc4ccccc4c3)NC2=O)c1 | . | ? | 4µM | . | . | /
O=C(/C=C/C=C/c1ccccc1)c1ccco1 | / | 28µM | / | / | / | /
COCCn1c(=O)c(-c2cc(F)cc(F)c2)nc2cnc(Oc3cccc(Cl)c3)nc21 | . | ? | ? | / | . | /
CC(=O)c1sc2nc(CSc3nnnn3-c3ccccc3)[nH]c(=O)c2c1C | / | 25.1µM | / | / | . | /
Cc1cccc(CSc2nc3c(c(-c4cccs4)c2C#N)CN(C)CC3)c1 | . | ? | . | . | . | /
CC[n+]1ccc(C(=O)NCc2ccccc2)cc1 | / | . | / | / | . | /
COC(=O)[C@@]1(Cc2ccc(F)cc2)[C@H]2c3cc(C(=O)N4CCCC4)n(CCc4c[nH]c5cc(F)ccc45)c3C[C@H]2CN1C(=O)c1ccccc1 | . | . | . | / | . | /
O=C(N/N=C/c1ccc([N+](=O)[O-])o1)c1ccc(O)cc1 | . | 25µM | . | . | . | /
CCN(CC)C(=O)CSc1nnc(CCN)o1 | . | . | . | -82 | . | .
CCOC(=O)CSc1nnc(-c2ccco2)n1-c1ccc(C)cc1 | . | . | . | . | . | .
CCC(C)c1ccc(OCC(=O)Nc2ccc(-c3nc4ncccc4o3)cc2)cc1 (stereo unspecified) | / | / | / | / | / | .
COc1ccccc1-c1cc(C(=O)NCc2cccs2)no1 | . | ? | 14µM | ? | . | .
CC(C)(C)OC(=O)N1CCC[C@H]1c1nnc(SC/C=C/c2ccccc2)o1 | . | 22µM | / | . | / | .
CCc1ccccc1NC(=O)CSc1nnc([C@@H](N)Cc2ccccc2)o1 | . | ? | . | . | . | .
COc1cc(C(=O)NNC(=S)Nc2ccc(S(N)(=O)=O)cc2)cc(OC)c1OC | / | 10µM | / | / | . | /
CCOc1ccccc1Nc1nc(-c2sc(NC(=O)c3ccc([N+](=O)[O-])cc3)nc2C)cs1 | . | 0.794µM | . | . | . | .
COC(=O)c1ccccc1NC(=O)c1ccccc1SC | . | . | . | . | . | .
O=C(O)C1CCCN1S(=O)(=O)c1ccc2[nH]c(=O)c(=O)[nH]c2c1 (stereo unspecified) | . | . | . | . | . | .
SMILES | 12-hLO inh | ALDH1A1 inh | HPGD inh | PNC inhibitor | IMPase Li inh | IMPase cell inh
S=c1[nH]nc(-c2ccccc2Cl)n1CC1CCCO1 (stereo unspecified) | . | 14µM | . | ? | . | .
CN1CCN(C(=S)c2ccc(N(C)C)cc2)CC1 | . | 28µM | 16µM | . | . | .
O=C(Nc1cccc(F)c1)N1CCCC2(CCN(C(=O)c3ccncc3)CC2)C1 | . | . | . | / | . | /
COc1ccc(OC)c(CN2CCN(C(=O)c3cccc4ccccc34)CC2)c1 | . | 25.1µM | . | ? | . | .
C[C@@H](C1[C@@H](O)CC2C3C=CC4C[C@@H](O)CC[C@]4(C)[C@H]3CC[C@@]21C)[C@@H]1CCCCN1 (stereo partly specified) | / | . | . | / | . | /
CCOCCCn1c(=N)c(S(=O)(=O)c2ccc(C)cc2)cc2c(=O)n3cccc(C)c3nc21 | / | / | / | / | / | .
CSc1nc2ccc(NC(=O)c3ccc(Cl)s3)cc2s1 | / | ? | / | / | . | /
Cn1c(=O)c2c(nc(/C=C\c3cccc(Cl)c3)n2C)n(C)c1=O | . | / | / | / | / | .
O=C(COC(=O)CCN1C(=O)c2ccccc2C1=O)Nc1ccc(S(=O)(=O)N2CCCC2)cc1 | . | 5µM | . | . | . | .
CCC(C)c1ccc(NC(=S)Nc2ccc(OC)cc2C)cc1 (stereo unspecified) | . | . | 25.1µM | . | . | .
O=C(Nc1ccccc1)N1CCCC2(CCN(C(=O)c3cnccn3)CC2)C1 | . | . | . | / | . | /
Cc1ccc(-c2csc3nnc(SCC(=O)N4CCN(Cc5ccccc5)CC4)n23)cc1 | . | 14µM | . | . | . | ?
CN(C)CCCc1cc(C(=O)Nc2ccc(-c3ccncc3)cc2)ccc1O | . | ? | . | / | . | .
N#Cc1cccc(NCC(=O)Nc2ccc3c(c2)OCCO3)c1 | / | ? | / | / | . | /
O=C1O[C@@H]([C@H](O)[C@H](O)[C@H](O)CO)[C@@H](O)[C@@H]1O | .[11.4 µM] | .[13.5 µM] | . | / | . | /
CC(C)NC(=O)[C@@H]1C[C@H]1[C@@H](NC(=O)OCc1ccccc1)c1ccccc1 | . | . | . | / | . | /
O=C(c1sc2cccc(F)c2c1Cl)N1CCN(c2ncccn2)CC1 | . | 28µM | . | . | . | /
COC(=O)CSc1nnc(-c2ccco2)n1Cc1ccco1 | . | 14µM | . | . | . | .
O=C(CCl)Nc1ccc2c(c1)OCO2 | / | 1.58µM | / | / | . | /
COc1cccc(Cn2c(=O)c(-c3cc(F)cc(F)c3)nc3cnc(N4CCNCC4)nc32)c1 | / | ? | / | / | . | /
COc1ccc(NS(=O)(=O)c2ccc(Oc3cccc(C(=O)O)c3)cc2)cc1 | / | 0.71µM | / | / | . | /

Screens (PubChem)
